FBW7 act – human FBW7 E3 ligase activation, primary screen; Q969H0; AlphaScreen FBW7–phospho-cyclin E peptide binding, activator screen; normalized activity (activation), % at 26.1 µM; actives 0.13% (n = 650,000); in the data active = normalized activity above about 1.9%;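 note: purified mutant Fbw7 with reduced substrate affinity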
GPR151 activ – human GPR151 activation | actives 1% (n = 650,000) | AID 1508602 | PathHunter beta-arrestin GPR151 cells, luminescence | activation, % at 11.2 µM | Q8TDV0; in the data active = activation above about 4.9%;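 note: 0% = median of compound wells and 100% = cells with positive control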
Target sequence (Q8TDV0 whole entry, looked up): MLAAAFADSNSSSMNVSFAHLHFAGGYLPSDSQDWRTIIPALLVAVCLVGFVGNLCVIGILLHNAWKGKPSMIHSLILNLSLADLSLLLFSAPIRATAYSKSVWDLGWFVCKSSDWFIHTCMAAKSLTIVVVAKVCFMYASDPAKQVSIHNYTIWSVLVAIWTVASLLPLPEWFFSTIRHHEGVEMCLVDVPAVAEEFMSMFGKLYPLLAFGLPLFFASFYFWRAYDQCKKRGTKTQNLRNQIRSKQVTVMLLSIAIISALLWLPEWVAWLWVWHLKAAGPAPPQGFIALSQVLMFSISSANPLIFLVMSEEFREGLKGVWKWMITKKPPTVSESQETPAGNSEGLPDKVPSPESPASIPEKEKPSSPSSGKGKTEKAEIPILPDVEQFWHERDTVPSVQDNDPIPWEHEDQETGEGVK
MITF inh – blocks human microphthalmia-associated transcription factor | O75030 | AlphaScreen MITF homodimerization, bead proximity signal | inhibition, % at 2.6 µM | actives 0.91% (n = 650,000) | AID 1259374; in the data active = inhibition above about 50%;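 note: 0% = vehicle wells with protein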
TEAD-YAP inh – TEAD-YAP interaction inhibition | inhibition, % at 9.12 µM | actives 1.4% (n = 640,000) | HEK-TIYL cells, TEAD-Gal4/YAP UAS-luciferase luminescence | AID 1259422; in the data active = inhibition above about 32%;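 note: 0% = median of test compound wells and 100% = reference inhibitor wells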
Numbers without * were called inactive. This is a sample that favours compounds with a hit; in the whole collection about 3.5% have one here.

SMILES	FBW7 act	GPR151 activ	MITF inh	TEAD-YAP inh
CSc1ccccc1N1C(=O)C2CC=CCC2C1=O (stereo not given)	0	-1	7	-5
O=C1CCCN1C(=S)C(=S)N1CCCC1=O	-2	1	21	99*
CC(C)(C)c1ccc(C(=O)Nc2ccccc2C(N)=O)cc1	2.1*	-4	17	56*
Cc1ccc2sc(-c3ccc(NC(=O)c4ccc(Br)cc4)cc3)nc2c1	0	2	12	-6
COc1cccc(Nc2ncnc3c2cnn3-c2ccc(Cl)cc2)c1	0	-1	-6	1
COc1ccc(C2/C(=C(/O)c3ccc(C)cc3)C(=O)C(=O)N2CCCC(=O)O)cc1OC (stereo not given)	0	0	-9	3
COc1c(C)cc(C(=O)C2CCCN(S(=O)(=O)c3cccs3)C2)cc1C (stereo not given)	0	0	-4	52*
CC(C)(C)NC(=O)COC(=O)c1cccnc1Nc1cccc(C(F)(F)F)c1	0	1	4	3
COc1ccc(-c2cnc3ccc(N[C@H](CO)C(C)C)nn23)c(OC)c1	2.0*	0	-5	-17
COCCN(Cc1ccco1)C(=O)Cn1ncc2c1-c1cc(C)ccc1OC2	1	-3	-9	3
CCOc1ccc(N2CSC3=C(C#N)C(c4ccco4)CC(=O)N3C2)cc1 (stereo not given)	0	1	69*	-11
O=C(Cn1cc(C(=O)c2ccc(F)cc2)c(=O)c2ccccc21)Nc1ccc2c(c1)OCO2	0	0	2	-6
O=[N+]([O-])c1ccc(N2CCN(c3ccc([N+](=O)[O-])c4cccnc34)CC2)cc1	2.3*	-1	21	1
COc1cc(NC(=O)c2cccc(-c3cccc(C(C)=O)c3)n2)cc(OC)c1OC	0	2	-3	36*
O=C(CSc1nc2[nH]ncc2c(=O)n1-c1cccc(C(F)(F)F)c1)Nc1ccc2c(c1)OCCO2	0	0	8	27
COc1ccc(-c2noc(CN(Cc3c(C)nn(C)c3C)C(C)C)n2)c(OC)c1OC	0	0	0	59*
COc1cccc(C(=O)Nc2c3c(nn2-c2ccc(Oc4ccccc4)cc2)CSC3)c1	1	-1	8	6
CC(C)(C)c1ncn(-c2ccc(Nc3nccc(-c4cncc(N5CCOCC5)c4)n3)cc2)n1	0	4	-12	74*
Cc1sc(NC(=O)c2ccncc2)nc1-c1ccc2c(c1)CCN2C(=O)C1CC1	0	0	-13	38*
O=c1cc(Nc2ccc3c(c2)OCCO3)[nH]c(=O)n1-c1ccc(Cl)cc1	0	0	-3	-5
O=C(Nc1ccccc1Cl)c1cc(F)ccc1[N+](=O)[O-]	0	0	11	80*
CC(C)c1cc(C(=O)Nc2cccc(O)c2)no1	0	-4	12	81*
N#C/C=C1\NC(=O)c2ccccc2S1	0	0	-3	-11
Cc1cc(C)cc(NC(=O)CCN2CCc3ccccc3C2)c1	0	-1	-1	-5
COc1ccc(C(=O)Nc2nc3c(s2)CCCC3)c(OC)c1	0	-10	4	95*
SMILES	FBW7 act	GPR151 activ	MITF inh	TEAD-YAP inh
COCCOC(=O)C1=C(C)NC2=C(C(=O)CC(c3ccc(OC)c(OC)c3)C2)C1c1cccc(C)c1 (stereo not given)	0	1	4	43*
Cc1ccc(NC(=O)N2CCCC2C(=O)Nc2ccccc2C)cc1 (stereo not given)	6.3*	0	0	0
CC(C)Nc1ncnc2c1c(-c1ccccc1)cn2-c1cccc(Cl)c1	0	-2	-11	-37
COc1ccc(C(CC(=O)O)NC(=O)COc2cc(C)ccc2C)cc1OC (stereo not given)	2.9*	-1	3	5
COc1cc(CN2CCN(Cc3ccccc3F)CC2)cc(OC)c1O	0	-1	1	6
Cc1ccc(S(=O)(=O)N(CC(=O)N(C)Cc2ccccc2)c2ccccc2)cc1	0	0	-14	4
O=S(=O)(c1ccc(NC(=S)N/N=C/c2cccc(O)c2O)cc1)N1CCOCC1	-1	0	59*	4
CN=c1scc(-c2ccccc2F)n1/N=C/c1ccc2c(c1)OCO2	0	-10	14	94*
COc1ccc(N(/C=C2\Sc3ccccc3C2=O)C(=O)c2ccco2)cc1	0	-5	5	31
COc1ccc(NS(=O)(=O)c2ccc(-n3cccn3)cc2)cc1OC	0	-1	6	40*
CC(=O)N1CCN(c2nc(-c3ccccc3)c3cc(Cl)ccc3n2)CC1	0	1	13	3
Cc1ccc(NC(=O)c2n[nH]c3ccccc23)cc1	0	-7	15	45*
CCN1C(=O)/C(=C\c2cc(C)n(-c3ccc(OC)cc3)c2C)C(C(=O)OC)=C1C	0	-2	76*	-6
COc1ccccc1C(=O)Nc1cc(C(=O)c2ccccc2)ccc1N1CCOCC1	0	-2	15	14
CCCNC(=O)CCn1nc(-c2ccc(C)cc2)c2ccccc2c1=O	0	0	17	2
Nc1nc(SCCCC(=O)NCCO)nc2sc3c(c12)CCCC3	2.3*	-1	15	13
O=C(c1ncn[nH]1)N1CCN(c2ccc([N+](=O)[O-])c(NCc3ccc(Cl)cc3)c2)CC1	3.9*	-1	-333	7
COCCCNC(=O)c1cc(S(=O)(=O)N2CCCC2)ccc1F	0	0	-4	-9
COc1ccc(-n2c(=O)[nH]c3nc(-c4ccc(N5CCOCC5)cc4)cnc32)c(C)c1	0	0	-1	4
O=c1c2nnn(-c3ccccc3)c2ncn1Cc1c(F)cccc1Cl	0	1	-10	-2
Cc1ccccc1OCC(=O)Nc1ccc(Oc2ccc3c(c2)C(=O)NC3=O)cc1	0	1	11	52*
CCN1CCn2c3c(c4cc(Br)ccc42)CCCC31 (stereo not given)	0	1	5	-12
CCC1=C[C@H]2CN(C1)Cc1c([nH]c3ccccc13)[C@@](C(=O)OC)(c1cc3c(cc1OC)N(C)[C@H]1[C@@](O)(C(=O)OC)[C@H](OC(C)=O)[C@]4(CC)C=CCN5CC[C@]31[C@@H]54)C2	0	2	33	56*
CC(C)c1ccc2oc(-c3cc(N)ccc3O)nc2c1	0	-4	11	64*
C=CCN(CC=C)C(=O)C[n+]1ccc(C(N)=O)cc1	0	1	7	2
Cc1ccc(C(=O)/C=C/Nc2cccc(O)c2)cc1	0	0	-2	92*
CCc1ccc2nc(N3CCC(C(=O)NC4CCCCC4)CC3)sc2c1	0	-1	14	70*
CC1=[N+]([O-])C(c2ccccc2)N(O)C1(C)C (stereo not given)	0	0	2	17

Source: PubChem (The Scripps Research Institute Molecular Screening Center)
